Out of some 2,100 compounds screened, about 770 (37%) were called active. The list shows a part of the results. A number with no mark means an inactive call.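 How the source made its calls: active means by-eye trace score of 1 for enhancers or -1 for inhibitors, so actives lie on both sides (some results past the limit were not filed as active); inactive means score 0, or 3 fluorescent, or 4 baseline rise.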

In this experiment the target is G protein-activated inward rectifier potassium channel 2 (Homo sapiens) + G protein-activated inward rectifier potassium channel 1 (Homo sapiens) (UniProt P48051+P48549). In words: GIRK1/2 thallium flux modulators, retest, confirmation, cell-based, HEK293 rmGlu8/hGIRK1/2, FluoZin-2 (AID 623911). Particulars: HEK293 rmGlu8/hGIRK1/2, thallium flux FluoZin-2; actives lie on both sides; glutamate co-added at its EC20 level.
G protein-activated inward rectifier potassium channel 2 (Homo sapiens) + G protein-activated inward rectifier potassium channel 1 (Homo sapiens), sequence (P48051 whole entry, looked up): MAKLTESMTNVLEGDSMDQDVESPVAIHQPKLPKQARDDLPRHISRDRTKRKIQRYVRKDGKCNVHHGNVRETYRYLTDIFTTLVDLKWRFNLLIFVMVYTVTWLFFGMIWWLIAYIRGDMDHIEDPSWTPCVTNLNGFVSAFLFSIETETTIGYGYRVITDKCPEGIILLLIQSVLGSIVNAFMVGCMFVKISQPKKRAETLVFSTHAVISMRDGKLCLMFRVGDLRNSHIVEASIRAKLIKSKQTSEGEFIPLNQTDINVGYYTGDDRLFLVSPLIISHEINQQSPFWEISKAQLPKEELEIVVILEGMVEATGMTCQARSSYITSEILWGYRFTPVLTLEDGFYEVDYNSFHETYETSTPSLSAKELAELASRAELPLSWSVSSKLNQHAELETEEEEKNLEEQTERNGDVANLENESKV
G protein-activated inward rectifier potassium channel 2 (Homo sapiens) + G protein-activated inward rectifier potassium channel 1 (Homo sapiens), sequence (P48549 whole entry, looked up): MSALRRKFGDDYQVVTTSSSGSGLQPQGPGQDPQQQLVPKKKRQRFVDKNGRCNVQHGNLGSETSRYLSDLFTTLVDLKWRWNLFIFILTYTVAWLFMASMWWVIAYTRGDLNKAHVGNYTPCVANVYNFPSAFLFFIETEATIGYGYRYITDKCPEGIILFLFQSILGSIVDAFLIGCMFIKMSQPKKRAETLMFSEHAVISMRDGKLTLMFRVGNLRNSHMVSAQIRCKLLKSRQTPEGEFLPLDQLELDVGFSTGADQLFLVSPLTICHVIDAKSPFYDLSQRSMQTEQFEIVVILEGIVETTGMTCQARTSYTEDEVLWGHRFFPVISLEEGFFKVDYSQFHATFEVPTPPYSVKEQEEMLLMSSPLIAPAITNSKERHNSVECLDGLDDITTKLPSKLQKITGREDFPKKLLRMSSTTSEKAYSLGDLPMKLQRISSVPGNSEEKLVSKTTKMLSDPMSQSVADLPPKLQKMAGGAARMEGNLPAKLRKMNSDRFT
`Cn1cccc1/C=N/n1c(-c2ccc(C(C)(C)C)cc2)n[nH]c1=S`: the manual score was 0.

As for `Cc1ccc(C)n1-c1ccc(-c2nnco2)cc1`, the manual score was 0. Consider `CCOC(=O)C(C)Sc1nc2c(cnn2-c2ccc(C)cc2)c(=O)[nH]1` (configuration not stated), for which the manual score is 0.

Regarding `Cc1ccc(NC(=O)COn2nnc3ccc(S(=O)(=O)N(C)C)cc32)cc1F`, the manual score is 0. Consider `CCC(Sc1ccc2nnc(-c3ccc(F)cc3)n2n1)C(=O)OC` (configuration not stated), for which the manual score was 0. On to `O=C(N/N=C\c1cc(Br)c(Br)o1)c1cncc(Br)c1`, for which the manual score was 1 (active). Consider `COC(=O)c1c(NC(=S)Nc2ccc(F)cc2[N+](=O)[O-])sc2c1CCCCC2`, for which the manual score was 0. As to `CC1CCCCN1CC(=O)Nc1ccc(Oc2ccccc2)cc1` (configuration not stated), the manual score was 0. On to `Cc1ccc(-n2nc(-c3cccs3)cc2C(=O)NCC2CCCO2)c(C)c1` (configuration not stated), for which the manual score was -1 (active). Regarding `CCc1cc(C(=O)NNC(=S)Nc2cc(C)ccc2C)cs1`, the manual score was 1 (active). As for `Cc1ccc(C(=O)CC(=O)c2cc(Cl)ccc2O)cc1`, the figure is 0. As for `Cc1nc2nc(Cc3ccccc3)[nH]n2c(=O)c1Cc1ccccc1`, the manual score is 0.

With `CC(C)(C)C1CCc2[nH]nc(C(=O)O)c2C1` (configuration not stated), the manual score is 0.5. As for `COc1cc2c(C(=O)N3CCN(C4CCCCC4)CC3)cn(CC(C)C)c(=O)c2cc1OC`, the figure is -1 (active); as for `CC(Nc1ccc(Br)cn1)c1cc(Cl)ccc1O` (configuration not stated), 0; as for `COc1ccc(/C=N/NC(=O)c2nc(-c3ccccc3)cc(-c3ccccc3)n2)cc1`, 0.

Take `O=C(NC(=S)Nc1ccccc1Cl)c1csnn1`: the manual score is 1 (active). Turning to `O=C(O)CN=C(NS(=O)(=O)c1ccccc1)c1ccccc1`, the manual score was 0. In the case of `O=C(O/N=C\c1ccc(N2CCCCC2)c([N+](=O)[O-])c1)c1c(F)cccc1F`, the manual score is 0.

Take `CCOc1ccc(N2C(=O)/C(=C/c3cc(OC)c(OC)c(OC)c3)N(CC(=O)OC)C2=S)cc1`: the manual score is 0. As for `Cc1nnc(NC(=O)c2ccco2)s1`, the manual score was 0. With `CC1(C)CC(c2nc(-c3ccc(Br)cc3)cs2)CCS1` (configuration not stated), the manual score is 0.

On to `c1cn(CC2(Cn3ccnc3)COC2)cn1`, for which the manual score is 0. `C/C(=N\NC(=O)c1ccccc1O)c1ccc(Br)s1`: the manual score is 0.5. As for `Cc1cc(CC(C)C)n(-c2nc3ccccc3c(=O)n2OCC(N)=O)n1`, the figure is 0; as for `O=C(Nc1nnc(-c2cccs2)o1)c1cccc(C(F)(F)F)c1`, 1 (active); as for `CCn1c(NC(=O)Nc2cccc(C)c2C)cc2sccc21`, 0. Take `O=C(CCSCc1cccc(Cl)c1)NCCc1ccc(Cl)cc1`: the manual score is 1 (active).

Regarding `CC(=O)Nc1cccc2c1C(=O)N(c1cccc(C)c1)C2=O`, the manual score is 0. Consider `CC(C)n1cc(NC(=O)c2cc(-c3ccccc3)on2)cn1`, for which the manual score was 1 (active).

For the compound `COc1cccc(/C=N/n2c(=S)n(C)c3ccccc32)c1OC`, the manual score is 0. Then `COc1ccc(CC(=O)Nc2cc(=O)n(C)c(=O)n2C)cc1`, with 0; and `Cc1onc(-c2c(F)cccc2Cl)c1C(=O)OCn1nnc2ccccc2c1=O`, with -1 (active); and `O=c1c2c3c(sc2nc2n1CCCCC2)CCCCC3`, with 0. Regarding `O=C(NC(=S)Nc1ccccc1N1CCOCC1)c1cccs1`, the manual score was 0.

`CC1CCCN(Cc2cccc(Oc3ccccc3)c2)C1` (configuration not stated): the manual score is 0.5. For `CCCC(=O)Nc1ccc(NC(=O)C2CC2)cn1`, the manual score is 0.

Regarding `CCCCCC/C(C)=C1/SC(=S)NC1=O`, the manual score was 1 (active). Take `CCCCN(CCCC)C(=O)CSc1nnc2n(C)c(=O)c3c4c(sc3n12)CCCC4`: the manual score is -0.5. Regarding `O=[N+]([O-])c1ccc(/C=N/NC(=S)Nc2ccccc2F)o1`, the manual score is 1 (active). With `CC12CC3CC(C)(C1)CC(C(=O)NC(=S)N1CCCCC1)(C3)C2`, the manual score was 1 (active). As for `CC12CC3(C)CC(C)(C1)CC(C(=O)NC(=S)N1CCOCC1)(C2)C3`, the figure is 1 (active). For the compound `COC(=O)c1cc(=O)n(CCc2ccc(OC)cc2)c(=Nc2ccc(F)c(Cl)c2)s1`, the manual score is 0. `O=C(NC(=S)Nc1ccc(N2CCCCC2)cc1)c1cccs1`: the manual score was 1 (active). As to `O=c1c2cc(N3CCOCC3)ccc2[nH]c(=S)n1Cc1ccc(Cl)cc1`, the manual score is 0. `CC(C)OC(=O)CC12CN3CN(C1)CC(CC(=O)OC(C)C)(C3)C2=O`: the manual score is 0. As to `CCCc1ccc(C(=O)N2CCN(c3ccccc3OCC)CC2)cc1`, the manual score was -1 (active). For the compound `CC(C)Sc1nc2c(c(=O)[nH]1)C(c1cccs1)C1=C(CC(C)(C)CC1=O)N2` (configuration not stated), the manual score was -1 (active). Then `COC(=O)c1ccc(C)c(NC(=O)CN2C(=O)c3ccccc3S2(=O)=O)c1`, with 0; and `Cc1ccc(-c2nnc(SCC(=O)Nc3cccc(C(=O)N4CCOCC4)c3)n2C)cc1`, with -0.5; and `Cc1ccccc1C(=O)NC(=S)NCCc1ccccc1`, with 0.

In the case of `Cc1cccc(-c2nc(CN3CCCC(C(=O)NC4CCCCC4)C3)c(C)o2)c1` (configuration not stated), the manual score was -1 (active). On to `C=CCNC(=O)NC(=S)c1ccccc1`, for which the manual score was 0.

With `CC1=NN(/C(=N\c2nnc(C)s2)Nc2ccccc2)[C@H](c2cccc3ccccc23)S1`, the manual score was 0. Then `COC(=O)c1ccc(NC(=O)CSc2nnc(COc3ccccc3)n2C)cc1`, with 3; and `NC(=O)Nc1cccc2ccccc12`, with 0; and `CC1CC2=C(CC1/C=N/NC(N)=S)C(C)(C)CCC2` (configuration not stated), with 0. In the case of `COC(=O)C1=C(C)NC(=O)/C1=C\c1ccco1`, the manual score was 0. As for `CC1(C)Cc2c(ccc3ccccc23)-c2nnc(-c3cccnc3)n21`, the figure is 0; as for `O=C1c2ccccc2C(=O)N1Nc1ccccc1`, 0. For the compound `Cc1ccc(OCC(=O)NNC(=O)C(C)Sc2ncnc3sc(C)c(C)c23)cc1` (configuration not stated), the manual score is 1 (active). Turning to `COc1ccc(-c2cc(C(F)(F)F)c3c(n2)sc2c(O)cc(=O)[nH]c23)c(OC)c1`, the manual score is -0.5.

Take `Cc1ccc(N(C(=O)CCC(=O)Nc2cc(C)on2)C(C(=O)NC2CCCC2)c2cccs2)cc1` (configuration not stated): the manual score was -1 (active). For `Cc1cccc2sc(NC(=O)Cn3cccc3)nc12`, the manual score is 0. Turning to `CC1=NN(C(N)=S)C(=O)C1N=Nc1ccc(C)cc1C` (configuration not stated), the manual score is 0.5. On to `O=C(CC(=O)c1ccccc1O)c1ccc(F)cc1`, for which the manual score was 1 (active). For the compound `CC(C)NC(=O)/C(=C/c1ccco1)c1ccccc1`, the manual score was 0.

`CC(C)CCn1c(CN2CCN(Cc3ccccc3)CC2)nc2c1c(=O)[nH]c(=O)n2C`: the manual score is -1 (active). In the case of `COc1ccc(OC)c(Nc2ncnc3c2cnn3-c2cccc(C)c2)c1`, the manual score was 0. As for `COC(=O)c1ccccc1NC(=O)Nc1cnccn1`, the figure is 0.5; as for `CC1CN(C2CC(C)(C)NC(C)(C)C2)CCC1=O` (configuration not stated), 0; as for `CSc1ccccc1NC(=O)Nc1ccc(Cl)cc1`, 1 (active). In the case of `O=C(c1ccc(-c2ccccc2)cc1)N1CCN(c2ncccn2)CC1`, the manual score was 0. `CCOc1cc2[nH]c(=S)n(C(C)C)c(=O)c2cc1OCC`: the manual score was 1 (active).

Consider `C/C(=N/NC(=O)c1ccncc1)c1cc2ccc(O)cc2oc1=O`, for which the manual score was 0. As for `Cc1nc2ccccn2c1-c1csc(NCc2ccco2)n1`, the manual score is -1 (active).

Take `CCc1cc2cccc(C)c2nc1SCC(=O)c1ccc(NC(C)=O)cc1`: the manual score was 0. In the case of `O=C1c2ccccc2NC(c2ccc(-c3cccc(Cl)c3)o2)N1O` (configuration not stated), the manual score is 0.5. For `Brc1ccccc1C1=Nn2c(nnc2-c2ccccc2)SC1`, the manual score was -1 (active). For `O=C(NCCCCNC(=O)c1cccnc1)c1cccnc1`, the manual score was 0. Take `C=CCn1c(=S)[nH]c2sc3c(c2c1=O)CCC3`: the manual score was 1 (active). As to `CCOC(=O)c1c(C)[nH]c(=S)c(C#N)c1-c1ccc(Cl)cc1`, the manual score is 0. On to `Cn1c(=O)c2c(nc(-n3ccnc3)n2Cc2ccccc2)n(C)c1=O`, for which the manual score is 0. With `CCCc1cc(-c2n[nH]c(=S)n2Cc2ccccc2)cs1`, the manual score was 0. As for `Cc1ccccc1C(=O)Nc1ccccc1C(=O)N/N=C\c1ccco1`, the figure is 1 (active); as for `O=C(COC(=O)c1cccc(N2C(=O)c3ccccc3C2=O)c1)Nc1ccccc1`, 0; as for `CC1=CC(=O)OC1Cc1ccncc1` (configuration not stated), 0. Turning to `Cn1ncc2cc(NC(=S)NC(=O)c3ccccc3)ccc21`, the manual score is 0.

With `COc1ccc(CN2CCNC(=O)C2CC(=O)O)cc1OC` (configuration not stated), the manual score is 0. With `COC(=O)c1ccc(NC(=O)C23CC4CC(C2)CC(n2cncn2)(C4)C3)cc1`, the manual score was 0.

As for `COc1ccc(C(=O)N/N=C/c2ccc3cccc(OCc4ccccc4)c3n2)cc1`, the manual score was 0. For the compound `CC12CCC(C(=O)N(CSC(=S)N/N=C\c3ccccc3Cl)C1=O)C2(C)C` (configuration not stated), the manual score was 0.5. On to `O=C1Nc2ccccc2C12OCC1(CO2)COC2(OC1)C(=O)Nc1ccccc12` (configuration not stated), for which the manual score was 0. `Cn1c(=O)c2c(nc3sccn32)n(C)c1=O`: the manual score is 0.

For `CCCCOc1ccc(C(=O)OC2CC(C)N(C)CC2C)cc1` (configuration not stated), the manual score is -1 (active).

Regarding `CCN(CC)CCN(CC)Cc1ccccc1Br`, the manual score is -1 (active). For `Cc1[nH]n(-c2ccccc2)c(=O)c1/C=N/c1ccccn1`, the manual score was 0. In the case of `CCNC(=S)N/N=C/c1c(Cl)cccc1Cl`, the manual score is 0.5. As to `O=C(NCCCn1ccnc1)Nc1ccc(Cl)c(Cl)c1`, the manual score was 0. Turning to `CCc1ccc(-c2nc(CN3CCC(C(=O)NCc4ccco4)CC3)c(C)o2)cc1`, the manual score was -1 (active). Turning to `CC1CN(C(=O)C2CCCCC2)C(C)CN1C(=O)C1CCCCC1` (configuration not stated), the manual score is 0. As for `O=C(NC(=Nc1ccccc1)N1CCOCC1)Nc1ccccc1`, the figure is 1 (active); as for `Cc1ccc(C)c2[nH]c(=O)c(CN(CCN3CCCC3)C(=O)Nc3ccc(F)cc3)cc12`, -1 (active). Then `Cc1cccc(OCC(=O)Nc2ccccc2N2CCN(C(=O)C(C)C)CC2)c1C`, with -1 (active); and `COC(=O)c1c(NC(=O)CSc2nnc(-c3cccnc3)n2Cc2ccco2)sc(C)c1C`, with -0.5. Turning to `O=C(NC(=S)Nc1ccc2oc(-c3cccnc3)nc2c1)c1cccc(Cl)c1`, the manual score was 0.

As to `CC(C)C1Cc2c(sc3c2c(=O)n(Cc2ccccc2)c2nncn32)CO1` (configuration not stated), the manual score is 1 (active).

For the origin of these results see PubChem BioAssay AID623911 (Vanderbilt High Throughput Screening Facility, 2012).
